From PubChem BioAssay (Tox21)
Unmarked numbers belong to inactive results. Inconclusive results are not listed. A call without a number means that no potency is given here. Calls of active or inactive are those of the source. Unless noted, calls follow the shape of the dose curve; as a rule, active = well fitted curve in the direction sought with a large enough effect in the repeat runs; inconclusive = weak or mixed curves; inactive = no such curve, though single readings can be large; an effect the other way counts as inactive or inconclusive.

Tests used:
[1] = qHTS assay for small molecules that induce genotoxicity in human embryonic kidney cells expressing luciferase-tagged ATAD5 (AID 651632); also: nearly all actives have a fitted effect of over 15% in size
Method in brief: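 Luminescence read-out: after 16 hr compound exposure at 37C, ATAD5-luciferase HEK293T cells received Amplite, 30 min RT, then CCD imaging. A rise in signal marks genotoxic stress.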

[2] = qHTS assay for small molecules that induce genotoxicity in human embryonic kidney cells expressing luciferase-tagged ATAD5 - cell viability (AID 651634; calls by dose curve; also: nearly all actives have a fitted effect of over 25% in size; also: potency is read from the fitted curve at half-maximal effect)
Method in brief: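 HEK293T ATAD5-luc cells, 2,000/well; compound 15.5 hr, 37C/5% CO2; CellTiter-Fluor 30 min, 37C; fluorescence read.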

[3] = qHTS assay for small molecule disruptors of the mitochondrial membrane potential - cell viability (AID 720634; calls by dose curve;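 also: human HepG2 liver cancer cells; series mostly up to about 83 µM; nearly all actives have a fitted effect of over 20% in size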)
Method in brief: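 Luminescence from CellTiter-Glo (ATP content) gave viability in HepG2 cells, read in the same wells as the MMP dye assay after 1 hr compound exposure at 37 C.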

[4] = qHTS assay to test for compound auto fluorescence at 590 nm (red) in HepG2 cells (AID 720674)
Method in brief: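 1 hr compound incubation on HepG2 cells, 37 C, 5% CO2; plate read ex 540 nm / em 590 nm; intensities reported as Rose Bengal sodium equivalents.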

[5] = qHTS assay to test for compound auto fluorescence at 535 nm (green) in HepG2 cells (AID 720675)
[6] = qHTS assay to test for compound auto fluorescence at 460 nm (blue) in HEK293 cells (AID 720678)
Method in brief: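 After cell attachment (4-5 hr, 37C), compounds were pinned onto HEK293 monolayers in 10% dialyzed FBS medium. The blue channel (405/460 nm) was read following overnight culture. Equivalency was calculated against triamterene.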

[7] = qHTS assay to test for compound auto fluorescence at 590 nm (red) in HEK293 cells (AID 720679)
Method in brief: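 Plates of HEK293 cells (10% dialyzed FBS) are treated with 23 nL compound or DMSO vehicle after a 4-5 hr attachment period, incubated overnight at 37C, and read for red fluorescence at 540/590nm.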

[8] = qHTS assay to test for compound auto fluorescence at 535 nm (green) in HEK293 cells (AID 720680)
[9] = qHTS assay to test for compound auto fluorescence at 460 nm (blue) in HEK293 cell free culture (AID 720681)
Method in brief: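 Blue fluorescence (Ex 405/Em 460 nm, triamterene-equivalent) was read immediately after pin transfer of compound or DMSO into medium (DMEM, 10% FBS) without cells.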

[10] = qHTS assay to test for compound auto fluorescence at 535 nm (green) in HEK293 cell free culture (AID 720682)
Method in brief: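 Compounds were pin-transferred into cell-free DMEM with 10% FBS, and green fluorescence was read at excitation 485 nm and emission 535 nm. Intensities were expressed as fluorescein-equivalent values.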

[11] = qHTS assay to test for compound auto fluorescence at 590 nm (red) in HEK293 cell free culture (AID 720683)
Method in brief: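 Red-channel autofluorescence of compounds in culture medium (DMEM, 10% FBS), no cells, measured at 540/590 nm. Rose Bengal sodium is the reference fluorophore for equivalence.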

[12] = qHTS assay to test for compound auto fluorescence at 590 nm (red) in HepG2 cell free culture (AID 720684)
Method in brief: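 Cell-free; medium MEM + 10% FBS; compound or DMSO added by pintool; read Ex 540/Em 590 nm; Rose Bengal sodium as red reference fluorophore.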

[13] = qHTS assay to test for compound auto fluorescence at 460 nm (blue) in HepG2 cell free culture (AID 720685)
Method in brief: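 Cell-free plates of MEM plus 10% FBS received 23 nL compound or DMSO vehicle; blue-channel (405/460 nm) intensity scored against triamterene as reference fluorophore.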

[14] = qHTS assay to test for compound auto fluorescence at 535 nm (green) in HepG2 cell free culture (AID 720686)
[15] = qHTS assay to test for compound auto fluorescence at 460 nm (blue) in HepG2 cells (AID 720687)
Method in brief: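 Blue-channel autofluorescence (Ex/Em 405/460 nm, triamterene-equivalent) was measured after 1 hr compound exposure at 37 C, 5% CO2. Cells were HepG2, plated overnight at 37 C in MEM plus 10% FBS.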

[16] = target: Glucocorticoid receptor (Homo sapiens) (UniProt P04150); assay: qHTS assay to identify small molecule agonists of the glucocorticoid receptor (GR) signaling pathway (AID 720691; active = well fitted activation curve with a large enough effect in the signal ratio in the repeat runs, not every such curve was filed as active; the % refers to the signal ratio)
Chain of Glucocorticoid receptor (Homo sapiens) (P04150 whole entry, looked up): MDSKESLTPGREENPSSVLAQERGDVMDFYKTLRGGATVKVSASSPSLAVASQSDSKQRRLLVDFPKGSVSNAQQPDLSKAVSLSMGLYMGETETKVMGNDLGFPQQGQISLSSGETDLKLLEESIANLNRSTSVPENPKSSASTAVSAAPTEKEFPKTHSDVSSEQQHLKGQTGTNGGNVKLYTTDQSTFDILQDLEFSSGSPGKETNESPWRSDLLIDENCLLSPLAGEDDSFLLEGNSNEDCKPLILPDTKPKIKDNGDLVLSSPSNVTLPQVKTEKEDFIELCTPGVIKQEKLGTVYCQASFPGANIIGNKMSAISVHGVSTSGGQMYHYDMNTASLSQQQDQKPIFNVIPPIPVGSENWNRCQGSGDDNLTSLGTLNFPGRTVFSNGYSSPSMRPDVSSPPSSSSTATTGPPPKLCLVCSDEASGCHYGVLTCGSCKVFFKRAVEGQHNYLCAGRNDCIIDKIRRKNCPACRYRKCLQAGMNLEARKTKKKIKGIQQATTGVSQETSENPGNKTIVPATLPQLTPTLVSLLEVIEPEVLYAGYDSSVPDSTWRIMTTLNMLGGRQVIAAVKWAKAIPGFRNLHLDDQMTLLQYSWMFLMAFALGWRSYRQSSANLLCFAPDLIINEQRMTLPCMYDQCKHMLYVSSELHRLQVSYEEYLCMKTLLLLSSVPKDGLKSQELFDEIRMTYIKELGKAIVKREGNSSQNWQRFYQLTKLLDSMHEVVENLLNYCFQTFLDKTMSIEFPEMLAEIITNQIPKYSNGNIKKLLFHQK
Method in brief: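 HeLa GR-bla reporter line; cells pre-incubated 4 h, compound in DMSO 18 h at 37 C; LiveBLAzer B/G FRET substrate 2 h RT; fluorescence intensity read-out.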

[17] = target: Glucocorticoid receptor (Homo sapiens) (UniProt P04150); assay: qHTS assay to identify small molecule antagonists of the glucocorticoid receptor (GR) signaling pathway (AID 720692; active = well fitted inhibition curve with a large enough effect in the signal ratio in the repeat runs, not every such curve was filed as active; the % refers to the signal ratio)
Method in brief: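 Read-out: beta-lactamase FRET substrate fluorescence, 2 h at room temperature, in HeLa cells stably carrying a GRE-driven bla reporter. Compounds were co-incubated with 5 nM dexamethasone agonist (final) for 18 h at 37 C.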

[18] = qHTS assay for small molecule disruptors of the mitochondrial membrane potential (AID 720635); also: potency is read from the fitted curve at half-maximal effect
Method in brief: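 Mitochondrial membrane potential tracked with Mito-MPS dye, red aggregates (ex 540/em 590 nm) against green monomers (ex 490/em 535 nm). Compound treatment 1 hr at 37C, dye 30 min in HepG2.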

[19] = qHTS assay for small molecule agonists of the p53 signaling pathway - cell viability (AID 651633; calls by dose curve;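 also: p53RE-bla HCT reporter cells with a stable beta-lactamase p53 reporter; series mostly up to about 83 µM; nearly all actives have a fitted effect of over 30% in size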)
Method in brief: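 Viability counter-read: CellTiter-Glo luminescence (30 min, room temperature) in the same p53RE-bla plates. These plates had been exposed to compounds for 16 h at 37 C.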

## CCCCCCCCc1ccc(S(=O)(=O)O)cc1
[1]
  Potency: inactive
[2]
  Potency: inactive
[3]
  Potency: inactive
[4]
  outcome: inactive
[5]
  outcome: inactive
[6]
  outcome: inactive
[7]
  outcome: inactive
[8]
  outcome: inactive
[9]
  outcome: inactive
[10]
  outcome: inactive
[11]
  outcome: inactive
[12]
  outcome: inactive
[13]
  outcome: inactive
[14]
  outcome: inactive
[15]
  outcome: inactive
[16]
  Potency: inactive
[17]
  Potency: inactive

## Cc1ccc(C(C)C)cc1O
[2]
  Potency: inactive
[3]
  Potency: inactive
[18]
  Potency: 48.6 µM (active)
[4]
  outcome: inactive
[5]
  outcome: inactive
[6]
  outcome: inactive
[7]
  outcome: inactive
[8]
  outcome: inactive
[9]
  outcome: inactive
[10]
  outcome: inactive
[11]
  outcome: inactive
[12]
  outcome: inactive
[13]
  outcome: inactive
[14]
  outcome: inactive
[15]
  outcome: inactive
[16]
  Potency: inactive
[17]
  Potency: inactive

## CCCCCCOc1ccc(N)cc1
[19]
  Potency: inactive
[2]
  Potency: inactive
[3]
  Potency: inactive
[4]
  outcome: inactive
[5]
  outcome: inactive
[6]
  outcome: inactive
[7]
  outcome: inactive
[8]
  outcome: inactive
[9]
  outcome: inactive
[10]
  outcome: inactive
[11]
  outcome: inactive
[12]
  outcome: inactive
[14]
  outcome: inactive
[15]
  outcome: inactive
[16]
  Potency: inactive

## CC(C)=CCCC(C)CCOC=O (stereo not drawn)
[19]
  Potency: inactive
[2]
  Potency: 54.5 µM (active)
[4]
  outcome: inactive
[5]
  outcome: inactive
[6]
  outcome: inactive
[7]
  outcome: inactive
[8]
  outcome: inactive
[9]
  outcome: inactive
[10]
  outcome: inactive
[11]
  outcome: inactive
[12]
  outcome: inactive
[13]
  outcome: inactive
[14]
  outcome: inactive
[15]
  outcome: inactive
[16]
  Potency: inactive
[17]
  Potency: inactive

## Clc1cccc(-c2cc(Cl)cc(Cl)c2)c1
[1]
  Potency: inactive
[2]
  Potency: inactive
[3]
  Potency: inactive
[4]
  outcome: inactive
[5]
  outcome: inactive
[6]
  outcome: inactive
[7]
  outcome: inactive
[8]
  outcome: inactive
[9]
  outcome: inactive
[10]
  outcome: inactive
[11]
  outcome: inactive
[12]
  outcome: inactive
[13]
  outcome: inactive
[14]
  outcome: inactive
[15]
  outcome: inactive

## O=C(O)[C@@H]1CSCN1
[2]
  Potency: inactive
[3]
  Potency: inactive
[18]
  Potency: inactive
[4]
  outcome: inactive
[5]
  outcome: inactive
[6]
  outcome: inactive
[7]
  outcome: inactive
[8]
  outcome: inactive
[9]
  outcome: inactive
[10]
  outcome: inactive
[11]
  outcome: inactive
[12]
  outcome: inactive
[13]
  outcome: inactive
[14]
  outcome: inactive
[15]
  outcome: inactive
[16]
  Potency: inactive
[17]
  Potency: inactive

## O=C(CC(=O)C(F)(F)F)c1ccccc1
[19]
  Potency: inactive
[18]
  Potency: 15.6 µM (active)
[4]
  outcome: inactive
[5]
  outcome: inactive
[6]
  outcome: inactive
[7]
  outcome: inactive
[8]
  outcome: inactive
[9]
  outcome: inactive
[10]
  outcome: inactive
[11]
  outcome: inactive
[12]
  outcome: inactive
[13]
  outcome: inactive
[14]
  outcome: inactive
[15]
  outcome: inactive

## CCOc1ccc(NC(N)=O)cc1
[1]
  Potency: inactive
[2]
  Potency: inactive
[3]
  Potency: inactive
[4]
  outcome: inactive
[5]
  outcome: inactive
[6]
  outcome: inactive
[7]
  outcome: inactive
[8]
  outcome: inactive
[9]
  outcome: inactive
[10]
  outcome: inactive
[11]
  outcome: inactive
[12]
  outcome: inactive
[13]
  outcome: inactive
[14]
  outcome: inactive
[15]
  outcome: inactive
[16]
  Potency: inactive
[17]
  Potency: inactive
